# Reference: the supplement of paper PMC10105736
# A number with no mark means an inactive call.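 Rule for the calls: active = MAPPIT score above the 99th percentile of random reference set scores in the same batch; inactive = at or below it.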
# B1: RFeSP (protein)
# chain: MMNAVSRAYVRGGAQVLSTGLKASGVAVNSMANRQAHTDLQVPDFSAYRRESVKDSRRRNDTAEERKAFSYLMVGAGAVGGAYAAKGLVNTFIGSMSASAEVLAMAKIEIKLSDIPEGKSVTFKWRGKPLFIRHRTAAEIETERNVPTSTLRDPEADDQRVIKPEWLVVIGVCTHLGCVPIANAGDWGGYYCPCHGSHYDASGRIRKGPAPLNLEVPTHEFPNEGLLVVG
# B2: pho (protein)
# chain: MAYERFGIILQSEQYDEDIGNTKVNQKMNEGNHYDLHRKNAFDRIIHSESKKGDNVINYNIHENDKIKAADNIFSSKLKMNPNMSYEMNINCFKNIGYGENQETSKVLTNSLSNNDINTEESGVVDKNSPFLTLGTTILNSNGKSRRWEQKLVHIKTMEGEFSVTMWASGISDDEYSGSDQIVGASDLLKGKEEFGIDGFTSQQNKEYQKMESKFTNAQTLEMPHPISSVQIMDHLIKERGNLSQENNISERILSKTTLSFEEPILLPDSSSIELVNETAAMTINNHRTLSNHTGNTGDLHALPSSVPFRIGLHEGQVNDCLSTISQSTHQDNTDSTGCGEMNLSEVTVSYTNDKKIACPHKGCNKHFRDSSAMRKHLHTHGPRVHVCAECGKAFVESSKLKRHQLVHTGEKPFQCTFEGCGKRFSLDFNLRTHVRIHTGDRPFVCPFDACNKKFAQSTNLKSHILTHAKAKRNTSISGKSGCSNAESNSQSEDTSANYVKVELQDSVTENHVPFVVYAD
# B3: mgr (protein)
# chain: MTGIMDSVEMPKLPENQKTFAGIPEAVFLEEIDTFMSQPENENCEKVLQRLDEQHGKYRFMACNLEARRRKLKSQIPDLERSLEMVNVLRKEDEERETQFLLSDQVFIKTLVPPTKTVYLWLGASVMLEYPLDEAEALLNQNITSAVGNLKSVEHDQDFLRDQITTTEVNMARVYNWGVKKRQAATKTTATTPS
# B4: eIF3f1 (protein)
# chain: MSALNLTVRVHPVVLFQVVDAFERRNADSHRVIGTLLGSVDKGVVEVTNCFCVPHKEHDDQVEAELSYALDMYDLNRKVNSNESVVGWWATGNDVTNHSSVIHEYYARECNNPVHLTVDTSLQGGRMGLRAYVCIQLGVPGGKSGCMFTPIPVELTSYEPETFGLKLLQKTVGVSPAHRPKTVPPMLDLAQISEASTKLQSLLDLILKYVDDVIAHKVTPDNAVGRQLLDLIHSVPHMTHEQFTQMFNANVRNLLLVITLSQLIKTQLQLNEKLTFLPTA
# B5: lok (protein)
# chain: MARDTQGTQGTQSQASNIWTQVESQPMEKIVWGRLYGKNIKIKSLGTSSKYRIIYTHSSFSVDLNNDEFTAGRGEANDLILTLNDLPEKILTRISKVHFIIKRANCELTNPVYIQDLSRNGTFVNNEKIGTNRMRILKNDDVISLSHPTYKAFVFKDLSPNESIGLPEEINKTYYVNRKLGSGAYGLVRLVYDTRTCQQFAMKIVKKNMLSGARPSTNFSDPDRVLNEAKIMKNLSHPCVVRMHDIVDKPDSVYMVLEFMRGGDLLNRIISNKLLSEDISKLYFYQMCHAVKYLHDRGITHRDLKPDNVLLETNDEETLLKVSDFGLSKFVQKDSVMRTLCGTPLYVAPEVLITGGREAYTKKVDIWSLGVVLFTCLSGTLPFSDEYGTPAAQQIKKGRFAYGHPSWKSVSQRAKLLINQMLIVDPERRPSIDDVLQSSWLRDAPMLQKAKRLMKLDGMEIEEENFLEPPTKRSRR
# B6: RpS20 (protein)
# chain: MAAAPKDIEKPHVGDSASVHRIRITLTSRNVRSLENVCRDLINGAKNQNLRVKGPVRMPTKTLRITTRKTPCGEGSKTWDRFQMRIHKRIIDLHSPSEIVKKITSINIEPGVEVEVTIAN
# B7: cnn (protein)
# chain: MNSNRTSSSHNSRNLKILNASFDVPRPPGGGNSPLPSQGRSVRELEEQMSALRKENFNLKLRIYFLEEGQPGARADSSTESLSKQLIDAKIEIATLRKTVDVKMELLKDAARAISHHEELQRKADIDSQAIIDELQEQIHAYQMAESGGQPVENIAKTRKMLRLESEVQRLEEELVNIEARNVAARNELEFMLAERLESLTACEGKIQELAIKNSELVERLEKETASAESSNEAIDSLKVELEACRKENQDLVTSIRTLKHDMKRQVRSMKEAANTMDVQRQSILLLEATIKRKEKSCGSMQKNVLNYEALIAKLNAELETMRQQNVYFRELSENLQQKEVRQLDRGVAIVQPMRMTADAGRFVWQSGTIVAQEPLPLERQSAAATSNVSVSAVRLSSGPPPDQTYPVNGHDRAKYGLLQLFAAKLDWISAVPLALGHLALKIILLAMRLHSCLQNVHIPLRANRDLGAQLADKICELQEAQEKLKERERIHEQACRTIQKLMQKLSSQEKEIKKLNQENEQSANKENDCAKTVISPSSSGRSMSDNEASSQEMSTNLRVRYELKINEQEEKIKQLQTEVKKKTANLQNLVNKELWEKNREVERLTKLLANQQKTLPQISEESAGEADLQQSFTEAEYMRALERNKLLQRKVDVLFQRLADDQQNSAVIGQLRLELQQARTEVETADKWRLECVDVCSVLTNRLEELAGFLNSLLKHKDVLGVLAADRRNAMRKAVDRSLDLSKSLNMTLNITATSLADQSLAQLCNLSEILYTEGDASHKTFNSHEELHAATSMAPTVENLKAENKALKKELEKRRSSEGQRKERRSLPLPSQQFDNQSESEAWSEPDRKVSLARIGLDETSNSLAAPEQAISESESEGRTCATRQDRNRNSERIAQLEEQIAQKDERMLNVQCQMVELDNRYKQEQLRCLDITQQLEQLRAINEALTADLHAIGSHEEERMVELQRQLELKNQQIDQLKLAHSTLTADSQITEMELQALQQQMQEIEQLHADSVETLQSQLQKLKLDAVQQLEEHERLHREALERDWVALTTYQEQAQQLLELQRSLDYHQENEKELKQTLVENELATRALKKQLDESTLQASKAVMERTKAYNDKLQLEKRSEELRLQLEALKEEHQKLLQKRSNSSDVSQSGYTSEEVAVPMGPPSGQATTCKQAAAAVLGQRVNTSSPDLGIESDAGRISSVEVSNAQRAMLKTVEMKTEGSASPKAKSEESTSPDSKSNVATGAATVHDCAKVDLENAELRRKLIRTKRAFEDTYEKLRMANKAKAQVEKDIKNQILKTHNVLRNVRSNMENEL
# B8: Snapin (protein)
# chain: MDSDSTVTSLEENTENFCTNPTRDILAEGITNLFKPTIERLDERVASTIQLQAELRGQLDALAAQLRDIEKAQSQIPEFADKVKELLNVKHKVTVISNVLVTSQERLTGLHKLIEKEQRRRQALLDSALSTNIS
# Key:
# Test in all cases: MAPPIT interaction score (arbitrary units); higher = stronger binary interaction signal, active = hit call of the paper
# E(spl)m4-BFM = conditions: MAPPIT configuration: N-C; pair source set: RRS
# E(z) = conditions: pair source set: Lit-BM-16
# Elal = conditions: MAPPIT configuration: N-N; pair source set: Finley_Y2H
# Eato = conditions: MAPPIT configuration: N-N; pair source set: Lit-BS-16
# eIF3m = conditions: pair source set: Lit-BM-16
# pnr = conditions: MAPPIT configuration: N-N; pair source set: DPIM
# Doa = conditions: MAPPIT configuration: N-N; pair source set: Finley_Y2H
# EndoB = conditions: MAPPIT configuration: N-N; pair source set: screen_2
# Fatp3 = conditions: MAPPIT configuration: N-N; pair source set: Curagen_low_conf
# Dysb = conditions: pair source set: Lit-BM-16
# 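Note: HEK293T cells with Epo stimulation, STAT-responsive firefly luciferase reporter, fold induction versus unstimulated cells divided by the larger fold induction of two negative controls lacking either bait or prey.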
binder,measurement,setting,value
B1,MAPPIT interaction score,E(spl)m4-BFM,0.917
B2,MAPPIT interaction score,E(z); MAPPIT configuration: N-C,0.498
same,MAPPIT interaction score,E(z); MAPPIT configuration: N-N,0.583
B3,MAPPIT interaction score,Elal,0.515
B4,MAPPIT interaction score,Eato,0.224
same,MAPPIT interaction score,eIF3m; MAPPIT configuration: N-C,3.45
same,MAPPIT interaction score,eIF3m; MAPPIT configuration: N-N,5.78 (active)
same,MAPPIT interaction score,pnr,-0.504
B5,MAPPIT interaction score,Doa,0.00241
B6,MAPPIT interaction score,EndoB,3.62 (active)
B7,MAPPIT interaction score,Fatp3,-0.429
B8,MAPPIT interaction score,Dysb; MAPPIT configuration: N-C,-2.54
same,MAPPIT interaction score,Dysb; MAPPIT configuration: N-N,0.529
